12-LOX inh = ALOX12 (human) lipoxygenase inhibition. P18054. purified 12hLO, xylenol orange hydroperoxide absorbance. Potency, µM (series often up to 108 µM), inactives show top-dose activity change, negative = inhibition, hits mostly inhibitors. hit rate 1.1% among 580,000. AID 1671190; also: % is scaled to controls: 0 for no effect and ±100 for the full control effect
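Hydroperoxide product was detected by ferrous iron/xylenol orange as the 573 to 405 nm absorbance ratio. Arachidonic acid at 40 uM (final) was turned over for 30 min at room temperature by 150 nM human 12hLO, pH 7.0 Hepes buffer, after 15 min compound preincubation.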
G9a block = blocks human histone lysine methyltransferase G9a; G9a H3K9 monomethylation, AlphaScreen, 2 h; hit rate 8.8% among 350,000; Potency, µM (top dose mostly 102 µM), without a hit: at the highest dose activity, negative = inhibition, most hits filed as inhibitors; also: % is scaled to controls: 0 for no effect and ±100 for the full control effect; nearly all actives have a fitted effect of over 75% in size
Target sequence (Q96KQ7 913-1193 limits assumed): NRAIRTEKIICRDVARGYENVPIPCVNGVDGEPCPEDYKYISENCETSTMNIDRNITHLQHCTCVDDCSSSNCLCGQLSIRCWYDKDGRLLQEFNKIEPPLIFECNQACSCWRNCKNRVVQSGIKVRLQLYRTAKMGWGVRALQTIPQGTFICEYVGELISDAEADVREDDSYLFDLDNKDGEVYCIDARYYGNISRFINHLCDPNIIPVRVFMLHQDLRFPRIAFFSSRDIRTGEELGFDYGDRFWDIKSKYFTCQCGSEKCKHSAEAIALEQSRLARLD
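G9a (20 nM) was preincubated 15 min with compound, then reacted 2 h at room temperature with 500 nM biotin-H3K9 peptide and 20 µM SAM. Monomethyl-H3K9 detected by AlphaScreen using anti-H3K9me1 antibody.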
HP1b binding inh = blocks HP1-beta chromodomain binding to methylated histone tails; P83916; AlphaScreen HP1-beta / biotin-H3K9me3 peptide binding; Potency, µM (series often up to 114 µM), for the others: at the top dose activity change, negative = inhibition, most hits filed as inhibitors; hit rate 0.56% among 390,000; also: nearly all actives have a fitted effect of over 70% in size
Target sequence (P83916 whole entry, looked up): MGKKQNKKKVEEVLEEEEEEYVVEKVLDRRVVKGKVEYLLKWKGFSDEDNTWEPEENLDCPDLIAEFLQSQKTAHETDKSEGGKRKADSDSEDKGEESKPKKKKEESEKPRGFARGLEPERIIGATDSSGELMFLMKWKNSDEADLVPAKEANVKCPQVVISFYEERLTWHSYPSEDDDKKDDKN
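HP1-beta protein (50 nM final) preincubated 30 min at room temperature with biotinylated H3(1-18)K9me3 peptide (50 nM) in PBS pH 7.4, 0.01% Tween-20, then compound added for 30 min. AlphaScreen streptavidin donor/nickel chelate acceptor beads (10 ug/mL final), 30 min dark, luminescence read.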
BAZ2B block = BAZ2B (human) inhibition; AlphaScreen BAZ2B-H3K14Ac peptide displacement; Potency, µM (top dose mostly 114 µM), without a hit: top-dose activity change, negative = inhibition, usual class: inhibitors; hit rate 4.4% among 360,000; AID 504333; also: % is scaled to controls: 0 for no effect and ±100 for the full control effect; nearly all actives have a fitted effect of over 60% in size
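Multi-concentration screen (max 110 uM) measuring displacement of acetylated histone H3 peptide from BAZ2B by AlphaScreen, using 50 nM protein, 50 nM peptide and 10 ug/mL streptavidin donor plus Ni-chelate acceptor beads.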
JMJD2A Tudor = inhibitors of human JMJD2A Tudor domain | O75164 | Potency, µM (series often up to 114 µM), for inactives: at the highest dose activity change, negative = inhibition, actives largely listed as inhibitors | AlphaScreen JMJD2A-Tudor / H3K4me3 peptide binding | hit rate 4.4% among 390,000; also: % is scaled to controls: 0 for no effect and ±100 for the full control effect; nearly all actives have a fitted effect of over 50% in size
PLK1 PBD inh = blocks phosphopeptide binding to human PLK1 polo-box domain. Potency, µM, without a hit: max response, negative = inhibition, hits mostly inhibitors. P53350. hit rate 2.8% among 360,000. Plk1 PBD binding of FITC phosphopeptide, fluorescence polarization; also: series mostly up to about 57 µM; % is scaled to controls: 0 for no effect and ±100 for the full control effect; nearly all actives have a fitted effect of over 65% in size
Active calls of the source: *; u = inconclusive; x = no result shown; [ ] = dose if it differs, or a comment. Sampled rows, rich in hits. Any-hit rate of the full collection: about 9%. Calls follow the shape of the dose curve; as a rule, active = well fitted curve in the direction sought with a large enough effect; inconclusive = small, poorly fitted or top-dose-only effect, or another doubt; inactive = no such curve, though single readings can be large; an effect the other way counts as inactive or inconclusive. Potency is read from the fitted curve at half-maximal effect.

SMILES	12-LOX inh	G9a block	HP1b binding inh	BAZ2B block	JMJD2A Tudor	PLK1 PBD inh
S=C(NCCc1c[nH]c2ccccc12)NC1CCCCC1	u	22%[59 µM]	u	u	35µM*	u
O=C(O)c1cc(NN=Nc2cccc(S(=O)(=O)O)c2)cc([N+](=O)[O-])c1	-4%	-12%	51%	5%	-14%	-4%
O=C(CSc1nc2ccccc2[nH]1)N1CCN(S(=O)(=O)c2ccc(Cl)cc2)CC1	0%	35µM*	42%	1%	-10%	-25%
CCCCOc1ccc(-c2csc(N)n2)cc1[N+](=O)[O-]	-27%	8.9µM*	-11%	u	-19%	0%
COc1cc(-c2ncc3ccccn23)cc(OC)c1OC	u	25µM*	50µM*	45µM*	11µM*	-12%
CCOC(=O)c1ccc(-n2c(-c3ccc(C)cc3)c(C)n3c4c(=O)n(C)c(=O)n(C)c4nc23)cc1	u	-2%[59 µM]	22%	-14%	-14%	x
COc1ccc(NC(=O)Nc2sc(NS(=O)(=O)c3ccccc3)nc2C)cc1	22µM*	50µM*	-18%	-34%	-24%	u
COc1ccc(-c2n[nH]c(=S)n2-c2ccc3c(c2)OCCO3)cc1	u	1.8µM*	u	-33%	3.2µM*	-21%
CNc1oc(Cc2ccccc2)nc1S(=O)(=O)c1ccc(Cl)cc1	u	25µM*	4%	-26%	u	-24%
Cc1ccc(NC(=O)c2cc(-c3cccs3)nc3ccccc23)nc1	u	40µM*	63%	-18%	11%	-5%
COCCNc1nnc(SCC(=O)NC(=O)c2ccccc2)s1	0%	50µM*	35%	7%	-11%	-1%
CC(C)(C)c1ccc(NC(=O)CC2(C(=O)O)CCCC2)cc1	-13%	x	x	x	x	x
Nc1[nH]nc2nc3ccccc3nc12	0%	x	x	x	x	x
CC(NC(=O)C1CCN(S(=O)(=O)c2ccccc2)CC1)c1ccccc1 (configuration not stated)	21%	55%	u	-7%	u	-2%
CSCCC1Nc2ccc(S(=O)(=O)N3CCOCC3)cc2NC1=O (configuration not stated)	0%	3.2µM*	29%	x	-19%	-28%
CCc1ccc(CNC(=O)C(C)n2ccc3cc(S(=O)(=O)N4CCCCCC4)ccc32)cc1 (configuration not stated)	2%	-9%[59 µM]	3%	-12%	-16%	x
O=C(Nc1ccc2oc(-c3ccc(Br)cc3)nc2c1)c1cc2ccccc2o1	0%	4%[59 µM]	33%	4%	-8%	x
O=C(OCC(=O)N1CCCc2ccccc21)c1ccc(C(F)(F)F)cc1	24%	53%	104%	24%	23%	-9%
O=C(CSc1nnc(-c2ccc(C(F)(F)F)cn2)o1)Nc1ccccc1Cl	6%	25%	50%	18µM*	20µM*	-11%
Cc1cc(Nc2cccc(Cl)c2)nc2ccc(NC(=O)c3cncc(Br)c3)cc12	-42%	-24%[59 µM]	7%	-21%	-31%	x
COc1ccc(C(NC(=O)C(C)C)c2ccc3cccnc3c2O)cc1 (configuration not stated)	6%	x	46%	45µM*	-26%	-12%
Cc1ccc(C(=O)Nc2ccc(N3CCOCC3)cc2)cc1	u	u	29%	6%	-5%	-3%
O=C1NC2CCCCC2C(=O)N1OS(=O)(=O)c1ccccc1 (configuration not stated)	u	x	50µM*	x	u	0.75µM*
COc1ccccc1C(=O)/C=C/c1ccc(N2CCCCC2)c([N+](=O)[O-])c1	-21%	13µM*	32µM*	6.3µM*	8.9µM*	-14%
COC(=O)Nc1ccc(S(=O)(=O)N2CCN(c3ccc(F)cc3)CC2)cc1	0%	8%[12.7 µM]	18%	11%	-22%[57.1 µM]	-4%
SMILES	12-LOX inh	G9a block	HP1b binding inh	BAZ2B block	JMJD2A Tudor	PLK1 PBD inh
Cc1cc(C)c2c(c1)NC(=O)C2(O)CC(=O)c1cccs1 (configuration not stated)	0%	3%[59 µM]	13%	-25%	3%	-8%
Oc1oc(C=Nc2ccc(F)cc2F)c2ccccc12	-19%	5µM*	48%	u	-19%	-4%
COc1cccc(C(=O)Nc2ccc(NC(C)=O)cn2)c1	38%	-4%[59 µM]	27%	-5%	-7%	-7%
COc1ccccc1CN(C)CC(=O)Nc1cccc(S(=O)(=O)N2CCCC2)c1	-20%	x	-17%	x	0.79µM*	4%
Cc1cc(C)c(NC(=O)Cn2ncc3ccccc32)c(C)c1	x	-7%	-8%	11%	-10%	-11%
CCOCCCNC(=O)C(c1ccc(Cl)cc1)N(Cc1cccs1)C(=O)c1ccc(NC(C)=O)cc1 (configuration not stated)	-21%	9%[59 µM]	16%	1%	5%	x
CCN(c1ccccc1)S(=O)(=O)c1ccc(Cl)c(NC(=O)COC(=O)c2ccc(O)cc2)c1	-13%	-13%	u	7%	-13%	1%
O=C(CSc1ccc(Br)cc1)Nc1cccc(S(=O)(=O)N2CCOCC2)c1	u	2%	56%	13%	21%	6µM*
COc1cccc(C(C(=O)NC2CCCCC2)N(C(=O)c2cccs2)c2ccc3c(c2)OCO3)c1 (configuration not stated)	-10%	-2%	8%	-6%	-4%	-16%
COc1ccc(C2C(C(C)=O)=C(O)C(=O)N2c2nccs2)c(OC)c1 (configuration not stated)	-17%	40µM*	46%	u	-2%	-11%
CCCCn1c(N)c(N(CC)C(=O)CSCc2c(C)noc2C)c(=O)[nH]c1=O	2%	45µM*	30%	-8%	-14%	-3%
CC(C)CCOCC(O)CCC(=O)NNC(=S)Nc1ccccc1 (configuration not stated)	-2%	28µM*	24%	-2%	-11%	0%
COc1ccccc1N1CCN(Cc2nc3ccsc3c(=O)[nH]2)CC1	u	-28%[59 µM]	9%	-7%	3.5µM*	1%
COc1cc(C)c(NC(=S)NCCCN2CCOCC2)cc1OC	-7%	35µM*	26%	-19%	-3%[57.1 µM]	u
c1ccc(OCCCn2ccnc2)cc1	u	x	15%	1%	-15%	8%
CCN(CC)c1nn2c(=O)c(C(=O)NCc3cccc(C)c3)cnc2s1	-14%	7%[59 µM]	u	-14%	-11%	x
Fc1ccccc1/C=N/Nc1nn[nH]n1	u	20µM*	29%	u	79µM*	1%
CCCc1cc(=O)[nH]c(SCC(=O)Nc2nonc2C)n1	-25%	-5%[59 µM]	29%	1%	-12%	-7%
CCOC(=O)c1ccc(NC(=O)Nc2ncccc2C)cc1	11%	-31%	27%	-1%	-5%	-4%
COc1ccc(NC(=O)c2cccc(N3C(=O)C4C5C=CC(C6CC56)C4C3=O)c2)c(OC)c1 (configuration not stated)	7%	-12%	-7%	-23%	u	24µM*
